Compound activity deposited in PubChem BioAssay by several laboratories.
TLR9-MyD88 block = inhibitors of TLR9-MyD88 association in cells, primary screen, cell-based, CHO, BLA complementation, fluorescence | CCF4 FRET ratio | inhibition, % at 4.98 µM | AID 504734, 2011 | Toll-like receptor 9 (Homo sapiens) + Myeloid differentiation primary response protein … | 340,000 compounds, 0.21% hits;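 active means inhibition above the mean over all tested compounds plus 3 SD, cut at about 21% in these data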;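 further: 0% = DMSO only wells and 100% = clavulanate BLA inhibitor control wells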
Rtt109 HAT inh = inhibitors of C. albicans Rtt109/Vps75 HAT, primary screen, biochemical, ThioGlo CoA-SH fluorescence, plate reader | purified Rtt109/Vps75, 4 h | inhibition, % at 34.9 µM | 330,000 compounds, 0.16% hits | AID 540336, 2011;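 active means inhibition of at least 50% in every replicate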
TLR4-MyD88 BLA = inhibitors of TLR4-MyD88 association in cells, primary screen, cell-based, HeLa CL3-4, BLA complementation, FRET ratio; Toll-like receptor 4 (Homo sapiens) + Myeloid differentiation primary response protein …; HeLa CL3-4 TLR4/MyD88 BLA complementation; inhibition, % at 8.4 µM; 200,000 compounds, 0.18% hits; in the data active means inhibition above about 25%;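 further: 0% = vehicle and 100% = reference inhibitor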
Target sequence (O00206 whole entry, looked up): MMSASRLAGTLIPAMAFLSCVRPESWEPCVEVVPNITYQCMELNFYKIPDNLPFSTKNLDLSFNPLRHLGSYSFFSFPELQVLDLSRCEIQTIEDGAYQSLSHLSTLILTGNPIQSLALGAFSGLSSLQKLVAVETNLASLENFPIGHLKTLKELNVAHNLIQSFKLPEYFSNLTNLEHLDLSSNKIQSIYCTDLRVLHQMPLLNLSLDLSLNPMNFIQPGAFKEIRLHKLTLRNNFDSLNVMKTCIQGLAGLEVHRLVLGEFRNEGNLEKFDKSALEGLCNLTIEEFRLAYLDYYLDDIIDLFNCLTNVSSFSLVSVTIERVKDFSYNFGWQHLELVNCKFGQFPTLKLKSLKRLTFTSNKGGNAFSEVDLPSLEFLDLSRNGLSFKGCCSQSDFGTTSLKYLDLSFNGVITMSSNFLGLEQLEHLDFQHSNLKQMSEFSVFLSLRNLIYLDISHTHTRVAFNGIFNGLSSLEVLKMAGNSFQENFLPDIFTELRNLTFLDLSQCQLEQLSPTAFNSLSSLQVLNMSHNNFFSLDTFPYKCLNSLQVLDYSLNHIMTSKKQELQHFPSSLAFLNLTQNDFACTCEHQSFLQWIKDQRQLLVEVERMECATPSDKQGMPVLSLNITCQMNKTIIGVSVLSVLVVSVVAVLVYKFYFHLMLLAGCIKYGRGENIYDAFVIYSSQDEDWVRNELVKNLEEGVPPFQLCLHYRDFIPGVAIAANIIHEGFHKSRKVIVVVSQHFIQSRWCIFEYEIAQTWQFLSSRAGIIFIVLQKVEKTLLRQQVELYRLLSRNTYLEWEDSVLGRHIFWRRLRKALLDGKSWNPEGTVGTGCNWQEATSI
Target sequence (Q99836 whole entry, looked up): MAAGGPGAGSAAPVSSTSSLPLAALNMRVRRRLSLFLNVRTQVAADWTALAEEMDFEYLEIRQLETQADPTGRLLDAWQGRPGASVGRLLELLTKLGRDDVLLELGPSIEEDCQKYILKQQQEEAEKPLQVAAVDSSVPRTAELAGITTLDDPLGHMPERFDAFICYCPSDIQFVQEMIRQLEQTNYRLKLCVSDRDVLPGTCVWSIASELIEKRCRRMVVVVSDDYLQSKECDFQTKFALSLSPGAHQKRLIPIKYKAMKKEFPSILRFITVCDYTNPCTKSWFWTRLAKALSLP
NOD2 RIPK2 PPI = NOD2-RIPK2 binding disruptors in cells, primary screen, fluorescence, CHO cells, BLA complementation. CCF4 ratio. 360,000 compounds, 0.38% hits. inhibition, % at 4.98 µM; in the data active means inhibition above about 21%;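 further: 0% = vehicle only and 100% = reference blocker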
LANA-H2B inh = blockers of LANA interaction with H2A/H2B – biochemical, FP readout, HTS, primary screen; AID 2629, 2010; cell-free LANA-H2A/H2B peptide, fluorescence polarization; Protein LANA1 (Human herpesvirus 8 type P (isolate GK18)), Q9QR71; 320,000 compounds, 0.6% hits; inhibition, % (concentration not given with the values); in the data active means inhibition mostly above about 10%, no sharp cut-off; inactive means mostly below about 6.7%
HTR2A ag = mouse Htr2a agonists via beta-arrestin recruitment, primary screen, cell-based, luminescence | 360,000 compounds, 0.66% hits | AID 624169, 2012 | 5-hydroxytryptamine receptor 2A (Mus musculus), P35363 | CHO-K1 mHTR2A beta-arrestin complementation; percent of 30 µM serotonin response | activation, % at 7.6 µM;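 active means activation above a run cutoff, the mean activation of all tested compounds plus 3 SD, cut at about 14% in these data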;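 further: 0% = plate median of compound wells and 100% = 30 µM serotonin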
* marks the source's active call; other numbers are inactive results; x = no result given; + = active, no number. Rows were chosen to be rich in hits. Some 1.8% of all compounds tested hit in one or more screens of this group.

SMILES	TLR9-MyD88 block	Rtt109 HAT inh	TLR4-MyD88 BLA	NOD2 RIPK2 PPI	LANA-H2B inh	HTR2A ag
CC1CC(=O)Nc2ccccc2N1S(=O)(=O)c1ccc(C(F)(F)F)cc1 (stereo unspecified)	7	3	x	6	-7	-2
Cc1nn(-c2ccccc2)c(C)c1NC(=O)COc1ccc2ccccc2c1	8	-1	-5	49*	-2	3
O=C(C[C@@H]1C/C=C/CCCC(=O)O[C@H](c2ccccc2)CNC1=O)N[C@H](CO)Cc1ccccc1	-5	-2	x	-1	10*	-3
COc1ccc(CCNC(=O)CS(=O)Cc2nc(-c3ccccc3Cl)oc2C)cc1OC (stereo unspecified)	0	8	x	4	17*	-6
CCn1cc(C(=O)O)c(=O)c2ccc(C)nc21	-3	9	11	8	-20	1
CCOc1cc(S(=O)(=O)N2CCC(Cc3ccccc3)CC2)c(OCC)cc1-n1cnnn1	-8	55*	5	-1	2	5
O=C(CCN1CCN(Cc2ccccc2)CC1)NNC(=O)Nc1cccc(Cl)c1	-4	3	x	-2	1	-7
Cc1ccc(C(=O)Nc2ncc3c(n2)CC(c2ccco2)CC3=O)cc1 (stereo unspecified)	-6	17	-2	-1	-3	-1
O=C(COC(=O)c1cccc2c1C(=O)c1ccccc1C2=O)NC1CCCCC1	0	-4	11	-4	-1	4
N#Cc1c(Nc2ccccc2Cl)s[nH]c1=O	-11	109*	x	-4	3	-4
C=CCN1C(=O)C(CC(=O)NCC)SC1=Nc1ccccc1OC (stereo unspecified)	7	-11	x	-5	0	3
Cc1noc(C)c1CSc1nnc2n(-c3ccccc3)c(=O)c3ccccc3n12	5	-13	x	-1	21*	2
COc1c(NC=O)c2c(c([N+](=O)[O-])c1OC)C(=O)OC2	-6	-1	x	-15	x	-5
Cc1ccc(NC2CCCN(C(=O)c3cccs3)C2)cc1C (stereo unspecified)	-2	7	x	0	x	-6
CC(=O)N(c1ccc2oc(=O)sc2c1)S(=O)(=O)c1ccccc1	-2	67*	-10	1	3	3
COc1ccc(CCC(=O)N/N=C/c2ccc3c(c2)OCO3)cc1	-1	-2	x	-1	-3	1
Cc1cccn2c(=O)c3cc(C(=O)NC4CCCC4)c(=N)n(CCc4ccccc4)c3nc12	-3	-1	x	-13	14*	-8
O=C(O)C1C2CC(C(Br)C2Br)C1C(=O)O (stereo unspecified)	11	-1	x	6	x	3
CN(C)CCCNc1ncnc2c1cnn2-c1ccccc1	3	8	0	6	14*	-3
Cc1ccc(-c2nc3ncccn3c2Nc2ccccc2C)o1	0	x	21	5	-2	3
COc1ccc(-c2nc(-c3ccncc3)no2)cc1	3	-7	x	-8	3	-1
COc1ccc2c(=O)c(-c3cnn(-c4ccccc4)c3)c(C)oc2c1	-5	0	-1	-6	22*	-1
CCCCN(CCCC)Cc1cc(=O)oc2cc(C)c(Cl)cc12	x	x	x	5	x	4
COc1ccc(OCCN2CCC(C(=O)NC(c3ccsc3)c3ccccc3C)CC2)cc1 (stereo unspecified)	x	x	x	-1	x	-8
O=C(CC[C@H]1O[C@@H](n2cnc3c(NC(=O)c4ccccc4)ncnc32)[C@H](O)[C@@H]1O)NCc1ccc2c(c1)OCO2	x	x	x	-9	x	2
SMILES	TLR9-MyD88 block	Rtt109 HAT inh	TLR4-MyD88 BLA	NOD2 RIPK2 PPI	LANA-H2B inh	HTR2A ag
CCCC(=O)N1CCCC(c2cc(C(=O)NCc3ccc(F)cc3)no2)C1 (stereo unspecified)	x	x	x	5	x	2
O=c1[nH][nH]c(=O)c2cc([N+](=O)[O-])ccc12	-8	2	x	-5	40*	1
Cc1ccc(S(=O)(=O)N2[C@H](CC(=O)c3cccc4ccccc34)OC[C@@H]2C(C)C)cc1	x	x	x	-13	x	-2
CCCCOc1ccc(C2C(C(=O)c3ccc(C)o3)=C(O)C(=O)N2Cc2ccco2)cc1 (stereo unspecified)	9	56*	x	-5	0	-3
Cc1cccnc1NC(=O)CCC(=O)c1cccs1	-10	-6	x	-4	25*	-1
O=C(c1ccco1)N1CCN(c2cc(=O)n(-c3ccc(Cl)cc3)c(=O)[nH]2)CC1	9	3	-8	-13	19*	11
O=S(=O)(c1cnc[nH]1)N1CCN(c2ccccc2)CC1	0	-6	-13	4	5	-2
O=C(COC(=O)c1cccc(S(=O)(=O)NCc2ccccc2)c1)NC1CC1	8	8	x	-2	1	-2
COc1ccc(C(=O)Nc2ccnn2C2CCN(CC3CC=CCC3)CC2)cc1 (stereo unspecified)	0	-6	x	6	16*	-5
COc1ccc(CCNC(=O)c2ccc(CS(=O)(=O)c3ccc(Cl)cc3)o2)cc1OC	-8	3	-3	0	27*	0
COc1ccc(C2CC(=O)Oc3cc(C)c(Cl)c(C)c32)cc1 (stereo unspecified)	-6	6	x	-6	x	-2
CC1OC(OCC2OC(Oc3c(-c4ccc(O)cc4)oc4cc(O)cc(O)c4c3=O)C(O)C(O)C2O)C(O)C(O)C1O (stereo unspecified)	0	-7	-8	-4	+	3
Cc1cccc(CS(=O)(=O)Cc2ccc(C(=O)NCCc3ccccc3)o2)c1	6	7	x	8	-7	-4
O=c1[nH]cnc2ccc([N+](=O)[O-])cc12	-16	5	x	3	-2	2
CCCCOC(=O)COc1ccc(Cl)cc1Cl	-4	6	x	1	14*	2
CCSc1ccccc1C(=O)Nc1ccc([N+](=O)[O-])cc1OC	0	55*	-1	-3	-2	-2
CCN1C(=NCC(C)C)N[C@@H](c2cccc(C(F)(F)F)c2)C(C(=O)OC)=C1C	-5	3	x	1	13*	-5
COc1cccc2c(=O)cc(C)n(CC(=O)Nc3ccc(C)c(C)c3)c12	-4	1	2	15	-3	-5
O=C(C1CC(=O)N(c2ccc(Cl)cc2)C1)N1CCN(Cc2ccc3c(c2)OCO3)CC1 (stereo unspecified)	5	12	x	-4	0	10
Cc1c(C(C)NC(=O)c2cc(COc3cccc4cnccc34)on2)cnn1C (stereo unspecified)	8	28	x	1	25*	1
